For some of these results: Entries with a potency or affinity are not part of this list.
Experiments:
Design in all cases: scale not given: direction of the effect not stated beside the values
[1] = target: Protein translocase subunit SecA (Escherichia coli (strain K12)) (UniProt P10408); assay: Assay to Identify E. coli SecA ATPase Inhibitors; format: functional; details: 30 µM
[2] = target: T1, Ubiquitin-activating enzyme e1, putative (Leishmania donovani (strain BPK282A1)) (UniProt E9BSI1); assay: Leishmania donovani Ubiquitin Activating Enzyme (LdE1); format: functional; details: 30 µM
T1 sequence (whole entry): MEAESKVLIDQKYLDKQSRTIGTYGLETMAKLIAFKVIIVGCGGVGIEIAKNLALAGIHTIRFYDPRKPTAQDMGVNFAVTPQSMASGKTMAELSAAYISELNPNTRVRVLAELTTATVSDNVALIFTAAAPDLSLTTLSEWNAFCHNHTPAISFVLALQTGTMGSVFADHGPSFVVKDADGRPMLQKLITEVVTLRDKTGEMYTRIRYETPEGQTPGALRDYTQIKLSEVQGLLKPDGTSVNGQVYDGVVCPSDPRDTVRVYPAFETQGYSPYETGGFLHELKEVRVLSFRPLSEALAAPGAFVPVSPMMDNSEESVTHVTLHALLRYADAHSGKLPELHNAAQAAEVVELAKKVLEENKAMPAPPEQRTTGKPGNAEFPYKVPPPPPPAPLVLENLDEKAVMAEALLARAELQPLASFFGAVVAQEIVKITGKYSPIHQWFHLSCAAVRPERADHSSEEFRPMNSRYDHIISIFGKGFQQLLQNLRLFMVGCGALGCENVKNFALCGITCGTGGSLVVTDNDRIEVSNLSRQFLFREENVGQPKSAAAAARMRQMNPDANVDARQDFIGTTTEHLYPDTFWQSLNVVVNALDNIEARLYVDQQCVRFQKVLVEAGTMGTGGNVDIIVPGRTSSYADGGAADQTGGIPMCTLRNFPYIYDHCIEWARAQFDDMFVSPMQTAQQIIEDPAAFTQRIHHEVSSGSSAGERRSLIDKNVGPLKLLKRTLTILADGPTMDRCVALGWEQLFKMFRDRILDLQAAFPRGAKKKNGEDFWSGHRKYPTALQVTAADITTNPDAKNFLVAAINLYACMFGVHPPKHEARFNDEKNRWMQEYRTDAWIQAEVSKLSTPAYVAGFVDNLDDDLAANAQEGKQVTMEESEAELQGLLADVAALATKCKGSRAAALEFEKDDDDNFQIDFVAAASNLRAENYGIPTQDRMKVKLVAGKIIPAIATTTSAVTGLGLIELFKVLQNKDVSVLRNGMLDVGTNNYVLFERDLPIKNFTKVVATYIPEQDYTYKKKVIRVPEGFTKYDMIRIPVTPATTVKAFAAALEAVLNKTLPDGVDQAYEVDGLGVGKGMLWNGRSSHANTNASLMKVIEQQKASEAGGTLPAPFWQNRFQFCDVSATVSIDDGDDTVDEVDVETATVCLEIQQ

[3] = target: AMP-activated protein kinase, AMPK (Homo sapiens) (UniProt P54646+O43741+P54619+Q9UGJ0+Q9Y478+Q13131+Q9UGI9); assay: AMP-dependent Kinase enzyme assay. An in vitro enzyme assay that detects ADP turnover that is directly proportional to AMPK activity. This uses naive AMPK that is activated during the assay with MK-8722; format: functional; details: 30 µM
[4] = target: Sialic acid-binding Ig-like lectin 9 (Homo sapiens) (UniProt Q9Y336); assay: Hs-Siglec9 ALPHAscreen SOP 20170721; details: 10 µM
[5] = test system: Trypanosoma cruzi; assay: Trypanosoma cruzi phosphomannomutase and mannose-1-phosphate guanylyltransferase assay; format: functional; details: 10 µM
[6] = target: T2, Arginase-2, mitochondrial (Homo sapiens) (UniProt P78540); assay: in vitro enzyme assay to detect the production of urea directly proportional to the activity of Arginase II; format: functional; details: 33.3 µM; note: in the data most compounds retested in dose-response had high values
T2 sequence (whole entry): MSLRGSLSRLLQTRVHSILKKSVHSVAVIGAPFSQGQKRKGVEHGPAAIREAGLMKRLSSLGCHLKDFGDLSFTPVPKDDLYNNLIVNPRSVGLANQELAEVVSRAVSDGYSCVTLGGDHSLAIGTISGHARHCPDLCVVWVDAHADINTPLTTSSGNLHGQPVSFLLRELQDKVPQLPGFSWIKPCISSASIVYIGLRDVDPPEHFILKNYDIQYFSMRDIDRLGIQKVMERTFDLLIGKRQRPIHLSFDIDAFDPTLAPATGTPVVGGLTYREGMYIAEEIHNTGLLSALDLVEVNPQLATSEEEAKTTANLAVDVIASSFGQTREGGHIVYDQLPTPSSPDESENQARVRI

[7] = target: T3, Proteasome subunit beta (Trypanosoma cruzi) (UniProt O96673); assay: Trypanosoma cruzi proteasome chymotrypsin-like activity (TcProtChymo) assay.; note: in the data most compounds retested in dose-response had high values; format: functional; details: 9.37 µM
T3 sequence (whole entry): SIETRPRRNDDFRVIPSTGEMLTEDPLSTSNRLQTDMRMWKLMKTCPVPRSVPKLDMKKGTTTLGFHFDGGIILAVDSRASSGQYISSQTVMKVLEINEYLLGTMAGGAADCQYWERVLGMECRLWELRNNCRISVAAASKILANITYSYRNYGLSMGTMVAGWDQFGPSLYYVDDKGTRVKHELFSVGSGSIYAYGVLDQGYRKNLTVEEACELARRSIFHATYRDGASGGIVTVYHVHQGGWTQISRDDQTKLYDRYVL

[8] = species on record: Homo sapiens; assay: To identify inhibition of the IFN signalling (Jak-Stat) pathway via expression of an eGFP reporter gene under the control of an IFN-stimulated response element (ISRE) containing MxA promoter.; format: functional; details: 30 µM
[9] = target: T4, Tyrosyl-tRNA synthetase, putative (Trypanosoma cruzi (strain CL Brener)) (UniProt Q4DSP6); assay: Trypanosoma cruzi tyrosyl tRNA synthetase (TcYRS) _High Tyrosine SOP; format: functional; details: 30 µM; note: in the data most compounds retested in dose-response had high values
T4 sequence (whole entry): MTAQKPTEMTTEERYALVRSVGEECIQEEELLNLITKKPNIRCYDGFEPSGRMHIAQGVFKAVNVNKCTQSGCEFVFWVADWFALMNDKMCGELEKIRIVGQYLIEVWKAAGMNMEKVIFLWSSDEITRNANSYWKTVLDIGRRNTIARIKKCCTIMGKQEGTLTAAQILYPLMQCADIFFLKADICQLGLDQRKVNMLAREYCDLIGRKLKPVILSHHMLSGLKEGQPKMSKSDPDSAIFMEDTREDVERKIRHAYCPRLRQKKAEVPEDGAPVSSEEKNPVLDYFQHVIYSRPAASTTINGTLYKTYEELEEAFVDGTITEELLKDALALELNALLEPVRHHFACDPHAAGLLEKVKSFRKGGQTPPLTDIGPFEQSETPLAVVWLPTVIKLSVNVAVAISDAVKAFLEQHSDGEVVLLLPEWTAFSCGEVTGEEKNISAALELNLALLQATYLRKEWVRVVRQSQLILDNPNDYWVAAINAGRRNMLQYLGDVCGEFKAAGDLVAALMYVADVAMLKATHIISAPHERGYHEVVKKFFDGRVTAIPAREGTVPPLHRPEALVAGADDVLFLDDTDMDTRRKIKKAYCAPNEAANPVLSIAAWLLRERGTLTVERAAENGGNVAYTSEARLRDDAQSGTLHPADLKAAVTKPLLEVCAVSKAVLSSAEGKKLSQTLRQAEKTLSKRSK

[10] = target: T4, Tyrosyl-tRNA synthetase, putative (Trypanosoma cruzi (strain CL Brener)); assay: Trypanosoma cruzi tyrosyl tRNA synthetase (TcYRS) SOP; format: functional; details: 30 µM
[11] = target: Chromo domain-containing protein 1 (Saccharomyces cerevisiae (strain ATCC 204508 / S288c) (Baker's yeast)) (UniProt P32657); assay: ScCHD-1 Enzyme Inhibition Assay; format: functional; details: 30 µM; note: in the data most compounds retested in dose-response had high values
Chain of Chromo domain-containing protein 1 (Saccharomyces cerevisiae (strain ATCC 204508 / S288c) (Baker's yeast)) (P32657 whole entry, the tested form may be a part): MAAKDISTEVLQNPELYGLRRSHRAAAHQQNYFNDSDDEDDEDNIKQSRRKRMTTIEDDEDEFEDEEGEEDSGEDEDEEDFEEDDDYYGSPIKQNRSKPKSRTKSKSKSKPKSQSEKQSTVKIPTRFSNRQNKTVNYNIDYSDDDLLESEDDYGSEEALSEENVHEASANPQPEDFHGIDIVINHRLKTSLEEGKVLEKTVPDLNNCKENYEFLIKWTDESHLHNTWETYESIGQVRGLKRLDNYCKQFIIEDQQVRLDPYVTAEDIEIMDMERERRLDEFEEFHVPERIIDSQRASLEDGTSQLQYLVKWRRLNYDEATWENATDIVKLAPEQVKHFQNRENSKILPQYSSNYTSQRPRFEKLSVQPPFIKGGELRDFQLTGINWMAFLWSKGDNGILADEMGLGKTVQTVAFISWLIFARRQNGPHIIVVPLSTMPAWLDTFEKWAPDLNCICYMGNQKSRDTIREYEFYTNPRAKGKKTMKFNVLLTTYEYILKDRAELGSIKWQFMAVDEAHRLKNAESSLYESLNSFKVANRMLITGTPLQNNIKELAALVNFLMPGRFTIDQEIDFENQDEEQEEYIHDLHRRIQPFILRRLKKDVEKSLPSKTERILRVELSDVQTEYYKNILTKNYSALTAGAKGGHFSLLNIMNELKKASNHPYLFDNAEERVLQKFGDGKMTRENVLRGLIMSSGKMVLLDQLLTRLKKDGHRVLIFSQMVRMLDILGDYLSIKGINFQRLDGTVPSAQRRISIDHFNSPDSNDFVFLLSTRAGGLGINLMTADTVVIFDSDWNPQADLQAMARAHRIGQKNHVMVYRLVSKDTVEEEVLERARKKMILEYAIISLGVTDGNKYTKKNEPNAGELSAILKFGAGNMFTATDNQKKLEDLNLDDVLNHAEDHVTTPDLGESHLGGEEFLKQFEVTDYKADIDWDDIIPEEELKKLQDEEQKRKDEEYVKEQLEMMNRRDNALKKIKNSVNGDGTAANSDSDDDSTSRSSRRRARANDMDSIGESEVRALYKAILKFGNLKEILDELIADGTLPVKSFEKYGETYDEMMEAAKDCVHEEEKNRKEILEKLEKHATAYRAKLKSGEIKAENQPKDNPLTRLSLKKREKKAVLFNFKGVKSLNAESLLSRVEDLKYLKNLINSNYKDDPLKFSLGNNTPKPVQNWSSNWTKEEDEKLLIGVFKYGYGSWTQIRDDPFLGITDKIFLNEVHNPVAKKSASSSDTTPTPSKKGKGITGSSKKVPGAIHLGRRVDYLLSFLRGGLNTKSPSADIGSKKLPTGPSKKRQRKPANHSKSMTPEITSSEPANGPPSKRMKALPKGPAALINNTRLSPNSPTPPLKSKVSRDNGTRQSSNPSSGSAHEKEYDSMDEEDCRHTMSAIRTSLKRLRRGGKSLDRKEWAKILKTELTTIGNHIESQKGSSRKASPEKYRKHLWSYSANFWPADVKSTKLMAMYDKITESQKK

Chain of Protein translocase subunit SecA (Escherichia coli (strain K12)) (P10408 whole entry): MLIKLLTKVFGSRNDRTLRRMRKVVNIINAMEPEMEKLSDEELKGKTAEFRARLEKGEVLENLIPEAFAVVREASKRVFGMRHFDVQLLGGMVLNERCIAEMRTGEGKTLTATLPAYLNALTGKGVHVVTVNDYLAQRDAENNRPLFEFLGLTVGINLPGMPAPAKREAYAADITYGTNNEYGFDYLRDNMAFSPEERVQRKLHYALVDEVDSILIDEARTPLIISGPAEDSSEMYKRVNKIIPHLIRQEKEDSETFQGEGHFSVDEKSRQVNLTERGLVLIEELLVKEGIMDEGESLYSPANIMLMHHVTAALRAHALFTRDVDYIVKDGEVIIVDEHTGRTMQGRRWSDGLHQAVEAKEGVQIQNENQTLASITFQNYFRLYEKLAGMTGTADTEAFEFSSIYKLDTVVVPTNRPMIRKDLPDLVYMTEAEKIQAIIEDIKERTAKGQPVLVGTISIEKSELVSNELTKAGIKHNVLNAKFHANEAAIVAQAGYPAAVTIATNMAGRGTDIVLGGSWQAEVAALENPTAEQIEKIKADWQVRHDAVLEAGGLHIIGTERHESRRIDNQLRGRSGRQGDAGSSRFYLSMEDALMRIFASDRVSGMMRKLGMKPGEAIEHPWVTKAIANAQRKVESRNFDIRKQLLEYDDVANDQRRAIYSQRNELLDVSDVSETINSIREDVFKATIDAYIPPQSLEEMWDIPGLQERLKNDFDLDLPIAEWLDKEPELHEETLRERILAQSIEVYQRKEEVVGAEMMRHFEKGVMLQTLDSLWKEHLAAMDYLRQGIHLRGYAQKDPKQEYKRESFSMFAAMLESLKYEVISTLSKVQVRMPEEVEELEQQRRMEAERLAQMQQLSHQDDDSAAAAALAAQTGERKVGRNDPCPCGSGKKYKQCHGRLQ
Chain of Sialic acid-binding Ig-like lectin 9 (Homo sapiens) (Q9Y336 whole entry): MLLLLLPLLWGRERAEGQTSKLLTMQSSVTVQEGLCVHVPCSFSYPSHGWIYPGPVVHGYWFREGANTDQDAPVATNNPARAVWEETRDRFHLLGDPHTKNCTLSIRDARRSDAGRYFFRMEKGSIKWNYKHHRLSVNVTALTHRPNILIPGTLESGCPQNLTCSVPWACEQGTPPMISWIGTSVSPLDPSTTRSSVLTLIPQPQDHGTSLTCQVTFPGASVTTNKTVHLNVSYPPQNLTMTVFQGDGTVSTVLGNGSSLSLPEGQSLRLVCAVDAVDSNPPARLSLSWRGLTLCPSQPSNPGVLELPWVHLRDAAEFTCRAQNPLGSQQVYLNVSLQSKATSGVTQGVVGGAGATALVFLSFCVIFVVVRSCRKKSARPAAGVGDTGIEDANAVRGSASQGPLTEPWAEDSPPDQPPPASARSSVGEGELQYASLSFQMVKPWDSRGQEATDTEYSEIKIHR

SMILES | Percent Effect [1] | Percent Effect [2] | Percent Effect [3] | Percent Effect [4] | Percent Effect [5] | Percent Effect [6] | Percent Effect [7] | Percent Effect [8] | Percent Effect [9] | Percent Effect [10] | Percent Effect [11]
CC(C)c1ncncc1C(=O)N1CCN(Cc2cscn2)CC1 | -12.5% | 13.5% | -16% | 21.4% | 10.7% | 2.03% | 5.03% | 5.44% | 6.93% | 23.2% | -8.1%
CC(C)Oc1ncc(C(=O)N2CCC(NC(=O)C3CC3)CC2)cc1Cl | -5.61% | -2.74% | -0.0193% | -3.72% | -5.56% | -0.798% | 12.8% | 5.13% | 0% | 6.17% | -0.607%
COc1ccnc(N2CCN(C(=O)NCc3ccc(C)s3)CC2)n1 | -4.33% | 15.6% | 6.59% | 2.69% | 4.6% | 1.47% | 5.42% | -2.65% | 5.71% | 18.8% | -0.255%
NCC(c1ccccc1)N1CCc2sccc2C1 (configuration not stated) | -1.09% | 7.89% | -9.46% | -3.01% | -3.41% | -5.92% | 17.6% | 5.62% | 8.51% | 18.2% | -3.07%
CC(O)CN1CCN(C(=O)c2ccc(N(C)C)nc2)CC1 (configuration not stated) | -1.4% | 33.8% | -9.23% | 0.151% | 4.68% | 0% | 11% | 8.66% | 7.77% | 9.76% | -4.89%
CS(=O)(=O)NCC1CCCCN1C(=O)Nc1cccnc1N1CCCC1 (configuration not stated) | -15.1% | 13.2% | -38% | 3.6% | 7.89% | 0% | 8.92% | 2.36% | 5.32% | 13% | -19.9%
Cc1ccc(CN2CCc3ncnc(-c4cccnc4)c3CC2)o1 | -3.48% | -2.67% | 0.55% | 8.87% | -0.772% | -5.91% | 8.72% | -10.7% | 2.08% | 0% | -3.74%
COc1cc(C)c(CN2CCC3(CC2)C(C(=O)O)CC(=O)N3C)cc1C (configuration not stated) | -0.465% | 16% | -9.44% | 6.22% | 0.682% | 6.77% | 10.3% | 22.7% | 3.83% | 18.5% | -3.84%
CS(=O)(=O)N1CCCC12CCCN(S(=O)(=O)c1ccc(F)cc1)C2 (configuration not stated) | -3.85% | 5.41% | -33.3% | -0.0111% | -5.18% | 1.24% | 10.7% | -4.37% | 6.45% | 6.17% | -9.7%
c1ccc(CN2CC[C@@H]3O[C@@H](COCC4CCOCC4)CC[C@@H]32)nc1 | -4.64% | 10.7% | 1.98% | -3.4% | -0.394% | 2.1% | 12.4% | -2.6% | 2.13% | 8.97% | -2.41%
CCC(=O)N1Cc2nccn2CC(CN(C)Cc2cccnc2)C1 (configuration not stated) | -1.64% | 13.3% | 10.6% | -7.3% | -4.72% | 1.17% | 7.49% | -7.96% | 4.25% | 8.97% | -6.9%
CN(CCCc1ccccc1)Cc1nc2c(cnn2C)c(=O)[nH]1 | -1.94% | 8.11% | -7.46% | -2.26% | -7.26% | 2.4% | 5.95% | 18.9% | 4.43% | 13.6% | -1.12%
COCCN1CCC2(CCCN(C(=O)c3cnoc3C)C2)C1=O (configuration not stated) | 0.295% | 8.22% | 3.34% | 5.08% | -6.55% | -3.19% | 12.2% | 0.796% | 4.17% | 3.7% | -5.73%
O=C(c1cnccn1)N1CCN2C[C@H](OCc3ccccn3)C[C@H]2C1 | -0.668% | 0% | 2.67% | 7.25% | -3.09% | 0.538% | 13% | -9.74% | 1.04% | -2.5% | 3.56%
COCCc1noc(CN(C)C2CCCN(c3ccc(C)nn3)C2)n1 (configuration not stated) | -2.39% | 2.67% | -6.26% | 0.801% | 3.41% | 1.56% | 11.9% | -8.02% | 4.92% | 6.17% | -2.05%
CCn1cnnc1CNC(=O)N1CCCN(C(C)=O)CC1 | -6.81% | 15.6% | -0.601% | 0.0707% | 0.881% | 4.84% | 12.7% | 1.78% | 10.5% | 25.9% | -20.1%
CS(=O)(=O)NC1CCN(C(=O)NCCNc2ccccn2)CC1 | -6.26% | 10.8% | 0.725% | -1.36% | -10.7% | 3.14% | 4.85% | 14.7% | -0.99% | 1.22% | -1.89%

Reference: ChEMBL document CHEMBL3988442, “University of Dundee, Small-Polar-MMV Screening Library” (2021)
